# Reference: PubChem BioAssay (NCATS)
# Inconclusive results are not listed. Unmarked numbers belong to inactive results. Calls of active or inactive are those of the source. Calls follow the shape of the dose curve; as a rule, active = well fitted cell-killing curve with a large enough effect; inconclusive = small, poorly fitted or top-dose-only effect, or effect the other way; inactive = no such curve, though single readings can be large or run the other way.
# Experiment: Viability qHTS for spleen associated tyrosine kinase inhibitor (SYKi) naive MV4-11 cells (AID 1963823); also: nearly all actives have a fitted effect of over 40% in size
# Settings: MV4-11 AML viability, CellTiter-Glo luminescence, 72 h; series mostly up to 45 µM; viability (% of control): at the top concentration
# In short: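 SYK inhibitor-naive MV4-11 cells, 500 per well, exposed to compounds for 72 hr at 37 C, 5% CO2. Viability read as CellTiter-Glo luminescence after 10 min at room temperature.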
# Potency is read from the fitted curve at half-maximal effect.
SMILES,viability (% of control),Potency
CC1(C)CCC2(C(=O)OC3OC(CO)C(O)C(O)C3O)CCC3(C)C(=CCC4C5(C)CCC(OC6OC(C(=O)O)C(OC7OC(CO)C(O)C(O)C7O)C(OC7OC(CO)C(O)C(O)C7O)C6O)C(C)(C)C5CCC43C)C2C1 (stereo not given),77.9% [at 9.25 µM],
C/C(=C\CO)CC/C=C(\C)C(=O)O[C@H]1[C@H](OC2OC=C(C(=O)O)C3CCC(C)(O)C23)O[C@H](CO)[C@@H](O)[C@@H]1O (stereo not given in full),78.1% [at 17.3 µM],
C[C@@H]1CC[C@]2(C(=O)O[C@@H]3O[C@H](CO)[C@@H](O)[C@H](O)[C@H]3O)CC[C@]3(C)C(=CCC4[C@@]5(C)C[C@@H](O)[C@H](O)[C@@](C)(C(=O)O[C@H]6[C@H](O)C[C@@]7(C)C(CC[C@]8(C)C7CC=C7[C@H]9[C@](C(=O)O[C@@H]%10O[C@H](CO)[C@@H](O)[C@H](O)[C@H]%10O)(CC[C@@H](C)[C@@]9(C)O)CC[C@]78C)[C@@]6(CO)C(=O)O)C5CC[C@]43C)[C@@H]2[C@]1(C)O (stereo not given in full),65.2% [at 9.25 µM],
C=CC(C)(O)CC/C=C(\C)C(=O)O[C@@H]1[C@@H](O)[C@H](OC(C)(C=C)CC/C=C(\C)C(=O)O[C@@H]2O[C@H](CO)[C@@H](O)[C@H](O)[C@H]2O)O[C@H](CO)[C@H]1OC(=O)/C(C)=C/CCC(C)(O)C=C (stereo not given in full),87.6% [at 9.25 µM],
CCCc1c(C(C)C)nc(C(C)C)c([C@@H](C)O)c1-c1ccc(F)cc1O,,9.2 µM (active)
O=C(/C=C/c1ccc2ccccc2n1)c1ccncc1,,1.46 µM (active)
C=CC(=O)N1CCCN(c2cc(NCCC(=O)O)nc(-c3ccccn3)n2)CC1,92.1%,
COc1cc(/C=C/C(=O)OC(C)(C)C(OC2OC(CO)C(O)C(O)C2O)C(=O)OCc2ccc(OC3OC(CO)C(O)C(O)C3O)cc2)ccc1O (stereo not given),82% [at 17.3 µM],
C/C=C/C=C/[C@@H]1O[C@](O)([C@H](CC)C(=O)NC/C=C/C=C(\C)[C@@H](OC)[C@@H](C)C2OC(/C=C/C=C/C=C(\C)C(=O)c3c(O)cc[nH]c3=O)[C@H](O)[C@@H]2O)[C@H](O)[C@H](O)C1(C)C (stereo not given in full),89% [at 17.3 µM],
CC1(C)CC[C@]2(C(=O)O[C@@H]3O[C@H](CO)[C@@H](O)[C@H](O)[C@H]3O)CC[C@]3(C)C(=CCC4[C@@]5(C)C[C@@H](O)[C@H](O)[C@](C)(C=O)C5CC[C@]43C)[C@@H]2[C@@H]1O (stereo not given in full),76.5% [at 17.3 µM],
CC(CCc1ccccn1)(CCc1ccccn1)C(=O)c1ccccc1,77.1%,
C[C@@H]1O[C@@H](O[C@H]2[C@H](Oc3cc(O)c(C(=O)CCc4ccc(O)cc4)c(O)c3)O[C@H](CO)[C@@H](O)[C@@H]2O)[C@H](O)[C@H](O)[C@H]1O,89.8%,
C=CC1(C)C=C2C(=O)CC3C(C)(C)CCCC3(C(=O)O)C2(O)CC1 (stereo not given),61.6%,
O=C1C(Cc2ccc(O)cc2)N2C(=O)CCN(C(=O)NCc3ccccc3)C2CN1Cc1cccc2ccccc12 (stereo not given),,1.46 µM (active)
CC(=O)N[C@@H](CC(C)C)C(=O)N[C@@H](CCC(=O)O)C(=O)N[C@@H](CCC(=O)O)C(=O)N[C@@H](CC(=O)O)C(=O)Nc1ccc2c(C(F)(F)F)cc(=O)oc2c1,90%,
CCC(C)CC(=O)OC1C(=O)C(CO)=CC(O)C1C(C)C (stereo not given),,2.59 µM (active)
COC(=O)C[C@@H]1C(C(=O)O)=CO[C@@H](O[C@@H]2O[C@H](CO)[C@@H](O)[C@H](O)[C@H]2O)/C1=C\COC(=O)/C=C\c1ccccc1,57% [at 17.3 µM],
CCOc1ccc(CCNC(=O)c2cc3sc(Cl)cc3n2C)cc1OCC,77.6%,
C/C(=C\CC[C@@H](C)[C@H]1CC(O)[C@@]2(C)C3CC[C@H]4C(C)(C)[C@@H](OC5OCC(O)C(O)C5OC5OC(CO)C(O)C(O)C5O)CC[C@@]45C[C@@]35CC(O)[C@]12C)C(=O)O (stereo not given in full),56% [at 17.3 µM],
O=C(Nc1cc(-c2ccccc2)nn1-c1ccccc1)c1ccc([N+](=O)[O-])cc1,76%,

SMILES,viability (% of control),Potency
C[C@@H]1O[C@@H](O[C@H]2[C@@H]3C=CO[C@@H](O[C@@H]4O[C@H](CO)[C@@H](O)[C@H](O)[C@H]4O)[C@@H]3[C@@]3(CO)O[C@@H]23)[C@H](OC(=O)/C=C/c2ccc(O)c(O)c2)[C@H](O)[C@H]1O,54.4% [at 17.3 µM],
CNC12CC3C[C@@](C)(C1)C[C@](C)(C3)C2,69.5%,
Cc1cccc(/C=N/Nc2cc(N3CCOCC3)n3nc(-c4ccncc4)cc3n2)c1,,1.03 µM (active)
CCN(CC)CCOc1ccc2c(c1)C(=O)c1cc(OCCN(CC)CC)ccc1-2,,13.3 µM (active)
CC(=O)/C=C/C1(O)C(C)CC(O[C@@H]2O[C@H](CO)[C@@H](O)[C@H](O)[C@H]2O)CC1(C)C (stereo not given in full),73.2% [at 17.3 µM],
O=C(O[C@H]1[C@@H]2C[C@@H]3OC[C@](O)([C@@H]1Cl)[C@H]2C(O[C@@H]1O[C@H](CO)[C@@H](O)[C@H](O)[C@H]1O)O3)c1ccc(O)c(O)c1 (stereo not given in full),80.1% [at 17.3 µM],
CC(=O)OC[C@@]12C(=O)C[C@@H](C)[C@]3(C[C@@H](c4ccoc4)O[C@H]3OC(C)=O)[C@H]1CCC[C@]21CO1,71.9% [at 17.3 µM],
CC(C)CCNC(=O)c1ccc2c(c1)nc(Nc1n[nH]c3ccc(-c4ccccc4OC(F)(F)F)cc13)n2C1CCC(O)CC1 (stereo not given),,16.4 µM (active)
COc1cccc(NC[C@@H](O)Cn2c3ccc(Br)cc3c3cc(Br)ccc32)c1,,18.4 µM (active)
CC1OC(OC2C(O)C(OC3CCC4(C)C(CCC5(C)C4CC=C4C6CC(C)(COC7OC(CO)C(O)C(O)C7O)CC(O)C6(C)CCC45C)C3(C)C)OC(C(=O)O)C2O)C(O)C(O)C1OC1OCC(O)C(O)C1O (stereo not given),54% [at 9.25 µM],
COc1c(C)c(OCC(O)C(C)(C)O)cc2c1COC2=O (stereo not given),85%,
CCC/C=C1\OC(=O)C2=C1CCC(O)C2O (stereo not given),82.1%,
COc1cc2c(cc1O)CC(O)(CO)C(CO)C2c1ccc(OC2OC(CO)C(O)C(O)C2O)c(OC)c1 (stereo not given),73.3% [at 17.3 µM],
OC[C@H]1O[C@@H](n2cnc3c(NCc4ccc(O)cc4)ncnc32)[C@H](O)[C@@H]1O,,1.03 µM (active)
COc1ccc(C(OC2OC(CO)C(O)C(O)C2O)C(C)O)cc1 (stereo not given),72.9%,
C[C@@H]1O[C@@H](O[C@H]2[C@H](O[C@H]3[C@H](O[C@H]4CC[C@@]5(C)C(CC[C@]6(C)C5CC=C5[C@@H]7CC(C)(C)C[C@@H](O)[C@]7(C)CC[C@]56C)C4(C)C)O[C@H](C(=O)O)[C@@H](O)[C@@H]3O)O[C@H](C(=O)O)[C@H](O)[C@@H]2O)[C@H](O)[C@H](O)[C@H]1O (stereo not given in full),101% [at 9.25 µM],
CC1=CC(=O)CC(C)(C)C1CCC(C)O[C@@H]1O[C@H](CO[C@@H]2OC[C@@H](O)[C@H](O)[C@H]2O)[C@@H](O)[C@H](O)[C@H]1O (stereo not given in full),58.7% [at 17.3 µM],
COC1CC(OC2CCC3(C)C(=CCC4C3C(OC(C)=O)C(OC(=O)/C=C/c3ccccc3)C3(C)C(C(C)O)CCC43O)C2)OC(C)C1OC1CC(OC)C(OC2OC(C)C(OC3OC(CO)C(O)C(O)C3O)C(OC)C2O)C(C)O1 (stereo not given),69.8% [at 9.25 µM],
O=C(NNc1nc2cc(F)ccc2n2cccc12)c1cnccn1,,0.82 µM (active)
CC(=O)N[C@H]1[C@H](O[C@H]2CC[C@@]3(C)C(CC[C@]4(C)C3CC=C3C5CC(C)(C)CC[C@]5(C(=O)O)[C@H](O)C[C@]34C)C2(C)C)O[C@H](CO[C@@H]2OC[C@H](O)[C@H](O)[C@H]2O[C@@H]2OC[C@@H](O)[C@H](O)[C@H]2O)[C@@H](O)[C@@H]1O (stereo not given in full),83.2% [at 9.25 µM],
